Source: PubChem BioAssay (NCI)
Compounds without any hit were thinned out: in the full panel of roughly 83,000, 20% have a hit.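 Treatment: one concentration, 48 hours, 96-well format. Scoring: percent growth, with anything below 10 considered active.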 A number with no mark means an inactive call. The source made the active and inactive calls. *1 amine or outer side, *2 acyl side, *3 side chain or, on linkers, in order; H or OH if unused. Where a SMILES comes first, the peptide text is derived from it. Bridges are numbered along the chain shown (N, C = ends). Roman numbers before positions name the chains, in order. [ ]: non-standard residue; d: D form. ξ: configuration not given here. Actinocin(1to9) = Cc1c2oc3c(C)ccc(C(=O)[*:2])c3nc-2c(C(=O)[*:1])c(N)c1=O; NMeV = CN[CH](C(=O)O)C(C)C; ξD = NC(CC(=O)O)C(=O)O; Sar = CNCC(=O)O

tested on: HOP-92 NSCLC; test: NCI-60 one-dose screen, 48 h (100 = growth as untreated, 0 = no growth, -100 = all killed); settings: 10 µM unless noted

Row | SMILES | growth
1 | CCC(C)C1NC(=O)C(NC(=O)c2c3nc4c(C(=O)NC5C(=O)NC(C(C)CC)C(=O)N6CCCC6C(=O)N(C)CC(=O)N(C)C(C(C)C)C(=O)OC5C)ccc(C)c4oc-3c(C)c(=O)c2N)C(C)OC(=O)C(C(C)C)N(C)C(=O)CN(C)C(=O)C2CCCN2C1=O (centres undefined) (I: TIP[Sar][NMeV] / II: TIP[Sar][NMeV]; ester I:1-I:C, II:1-II:C; linker I:N-II:N via Actinocin(1to9); configuration not given here) | -16.6% (active)
2 | O=C(c1ccccc1)N(CCCl)C(=O)N(CCCl)C(=O)c1ccccc1 | 62.3%
3 | OC(CSc1ccccc1)CN1CCN(c2ccc(Cl)cc2)CC1 (centres undefined) | 63.8%
4 | CCCOS(=O)(=O)c1ccccc1 | 76.1%
5 | O=C(c1ccccc1)C(Br)[N+](=O)[O-] (centres undefined) | 103%
6 | CCCCCCCCC(=O)OCCCC(CCC(CCC1CCCO1)OC(=O)CCCCCCCC)OC(=O)CCCCCCCC (centres undefined) | 99%
7 | O=C(CCl)N(c1ccccc1)c1ccccc1 | 78.5%
8 | NC(=S)N/N=C/c1ncccc1O | 2.7% (active)
9 | COc1c(C)c2c(c(O)c1C/C=C(\C)CCC(=O)O)C(=O)OC2 | 73.9%
10 | CC1=CC(=O)C=CC1(C)C(Cl)(Cl)Cl (centres undefined) | 106%
11 | O=C1c2ccccc2C(=O)c2c(O)c(Cl)cc(O)c21 | 87.7%
12 | Cc1oc2c(C)c3oc(=O)cc(C)c3cc2c1CCl | 58.5%
13 | Oc1c(C(Nc2ccccc2)c2ccccc2)ccc2cccnc12 (centres undefined) | 19.9%
14 | O=C(/C=C/C(Cl)(Cl)Cl)Nc1ccc(Cl)cc1 | 82.1%
15 | N#CC(=C1SCS1)[N+](=O)[O-] | 63%
16 | Cc1cc(N/N=C/c2ccccn2)nc2ccccc12 | -2.87% (active)
17 | CCCCCCN(CCCCCC)CCCNc1nccc2ccccc12 | -14.6% (active)
18 | COC(=O)[C@]1(C)CCC[C@]2(C)c3ccc(C(C)C)cc3C(=O)[C@@H](Br)[C@@H]12 | 82.6%
19 | CCOC(=O)NC(/C=C/c1ccccc1)NC(=O)OCC | 108%

Row | SMILES | growth
20 | NCC(=O)NC(CC(=O)O)C(=O)O (centres undefined) (H-Gly-[ξD]-OH) | 100%
21 | Nc1nc2ncc(CNc3ccc(C(=O)NC(CCC(=O)NC(CCC(=O)NC(CCC(=O)NC(CCC(=O)NC(CCC(=O)O)C(=O)O)C(=O)O)C(=O)O)C(=O)O)C(=O)O)cc3)nc2c(=O)[nH]1 (centres undefined) | 95.3%
22 | O=C(Cc1nc2cc(Cl)c(Cl)cc2nc1CC(=O)c1ccccc1)c1ccccc1 | 67.3%
23 | Cn1c(-c2ccccc2)c(/C=C/C2=[N+](C)c3ccccc3C2(C)C)c2ccccc21 | -17.1% (active)
24 | NC(=Nc1nc(-c2ccccn2)cc2ccccc12)c1ccccn1 | -2.84% (active)
25 | CC(C)(C)c1ccc(O)c(-c2ccccc2)c1 | 94.5%
26 | CCOC(=O)C1=NN(c2ccccc2)C(=O)/C1=C\N1C(=O)/C(=C/c2cccc(O)c2)SC1=S | 73.6%
27 | CCN(CC)CCNc1ccc([N+](=O)[O-])c2sc3ccccc3c(=O)c12 | 16.9%
28 | NCCCN(CCCN)CCCNCc1c2ccccc2c(CNCCCN(CCCN)CCCN)c2ccccc12 | 95.9%
29 | CCOC(=O)/C(=C\c1ccc2ccccc2c1)P(=O)(OCC)OCC | 40.7%
30 | Cc1cc2nc(CC(=O)c3ccncc3)c(=O)[nH]c2cc1C | 92.8%
31 | Oc1c(Cl)cc(Cl)cc1C=NCC1CCC(CN=Cc2cc(Cl)cc(Cl)c2O)CC1 (centres undefined) | 76.6%
32 | CN1CCC(CN2c3ccccc3Sc3ccccc32)C1 (centres undefined) | -0.214% (active)
33 | CC1(C)OC2C(COC(c3ccccc3)(c3ccccc3)c3ccccc3)OC(c3c[nH]c4c(N)ncnc34)C2O1 (centres undefined) | 59.5%
34 | O=[N+]([O-])c1ccc(Oc2ccccc2Cl)c([N+](=O)[O-])c1 | 83.7%
35 | Cc1cc(Br)c2nsnc2c1[N+](=O)[O-] | 62.5%
36 | Cc1cccc2c(N)c3ccccc3nc12 | -20.4% (active)
37 | O=C(/C(Cl)=N/O)c1ccc(-c2ccccc2)cc1 | 82.1%

tested on: NCI-H522 lung; test: as above; settings: 10 µM unless noted

Row | SMILES | growth
38 | CCC(C)C1NC(=O)C(NC(=O)c2c3nc4c(C(=O)NC5C(=O)NC(C(C)CC)C(=O)N6CCCC6C(=O)N(C)CC(=O)N(C)C(C(C)C)C(=O)OC5C)ccc(C)c4oc-3c(C)c(=O)c2N)C(C)OC(=O)C(C(C)C)N(C)C(=O)CN(C)C(=O)C2CCCN2C1=O (centres undefined) (I: TIP[Sar][NMeV] / II: TIP[Sar][NMeV]; ester I:1-I:C, II:1-II:C; linker I:N-II:N via Actinocin(1to9); configuration not given here) | -45.5% (active)
39 | O=C(c1ccccc1)N(CCCl)C(=O)N(CCCl)C(=O)c1ccccc1 | 85.7%
40 | OC(CSc1ccccc1)CN1CCN(c2ccc(Cl)cc2)CC1 (centres undefined) | 90.3%
41 | CCCOS(=O)(=O)c1ccccc1 | 104%
42 | O=C(c1ccccc1)C(Br)[N+](=O)[O-] (centres undefined) | 64.4%
43 | CCCCCCCCC(=O)OCCCC(CCC(CCC1CCCO1)OC(=O)CCCCCCCC)OC(=O)CCCCCCCC (centres undefined) | 70.8%
44 | O=C(CCl)N(c1ccccc1)c1ccccc1 | -29.7% (active)
45 | NC(=S)N/N=C/c1ncccc1O | 26%
46 | COc1c(C)c2c(c(O)c1C/C=C(\C)CCC(=O)O)C(=O)OC2 | 19.4%
47 | CC1=CC(=O)C=CC1(C)C(Cl)(Cl)Cl (centres undefined) | 82.2%
48 | O=C1c2ccccc2C(=O)c2c(O)c(Cl)cc(O)c21 | 85.4%
49 | Cc1oc2c(C)c3oc(=O)cc(C)c3cc2c1CCl | 54.7%
50 | Oc1c(C(Nc2ccccc2)c2ccccc2)ccc2cccnc12 (centres undefined) | 4.85% (active)
51 | O=C(/C=C/C(Cl)(Cl)Cl)Nc1ccc(Cl)cc1 | -51.6% (active)
52 | N#CC(=C1SCS1)[N+](=O)[O-] | -40.3% (active)
53 | Cc1cc(N/N=C/c2ccccn2)nc2ccccc12 | -25.6% (active)
54 | CCCCCCN(CCCCCC)CCCNc1nccc2ccccc12 | 4.1% (active)
55 | COC(=O)[C@]1(C)CCC[C@]2(C)c3ccc(C(C)C)cc3C(=O)[C@@H](Br)[C@@H]12 | 80.8%
56 | CCOC(=O)NC(/C=C/c1ccccc1)NC(=O)OCC | 100%

Row | SMILES | growth
57 | NCC(=O)NC(CC(=O)O)C(=O)O (centres undefined) (H-Gly-[ξD]-OH) | 87.1%
58 | Nc1nc2ncc(CNc3ccc(C(=O)NC(CCC(=O)NC(CCC(=O)NC(CCC(=O)NC(CCC(=O)NC(CCC(=O)O)C(=O)O)C(=O)O)C(=O)O)C(=O)O)C(=O)O)cc3)nc2c(=O)[nH]1 (centres undefined) | 96.9%
59 | O=C(Cc1nc2cc(Cl)c(Cl)cc2nc1CC(=O)c1ccccc1)c1ccccc1 | 58.2%
60 | Cn1c(-c2ccccc2)c(/C=C/C2=[N+](C)c3ccccc3C2(C)C)c2ccccc21 | -28.6% (active)
61 | NC(=Nc1nc(-c2ccccn2)cc2ccccc12)c1ccccn1 | 36.3%
62 | CC(C)(C)c1ccc(O)c(-c2ccccc2)c1 | 83.5%
63 | CCOC(=O)C1=NN(c2ccccc2)C(=O)/C1=C\N1C(=O)/C(=C/c2cccc(O)c2)SC1=S | 82.3%
64 | CCN(CC)CCNc1ccc([N+](=O)[O-])c2sc3ccccc3c(=O)c12 | 12.7%
65 | NCCCN(CCCN)CCCNCc1c2ccccc2c(CNCCCN(CCCN)CCCN)c2ccccc12 | 89.7%
66 | CCOC(=O)/C(=C\c1ccc2ccccc2c1)P(=O)(OCC)OCC | -31.7% (active)
67 | Cc1cc2nc(CC(=O)c3ccncc3)c(=O)[nH]c2cc1C | 87.6%
68 | Oc1c(Cl)cc(Cl)cc1C=NCC1CCC(CN=Cc2cc(Cl)cc(Cl)c2O)CC1 (centres undefined) | 91.6%
69 | CN1CCC(CN2c3ccccc3Sc3ccccc32)C1 (centres undefined) | 86.2%
70 | CC1(C)OC2C(COC(c3ccccc3)(c3ccccc3)c3ccccc3)OC(c3c[nH]c4c(N)ncnc34)C2O1 (centres undefined) | 55.9%
71 | O=[N+]([O-])c1ccc(Oc2ccccc2Cl)c([N+](=O)[O-])c1 | 73.8%
72 | Cc1cc(Br)c2nsnc2c1[N+](=O)[O-] | -40% (active)
73 | Cc1cccc2c(N)c3ccccc3nc12 | -36% (active)
74 | O=C(/C(Cl)=N/O)c1ccc(-c2ccccc2)cc1 | 30.7%
